Source: PubChem (National Center for Advancing Translational Sciences (NCATS))
Eya2 inh = blocks the phosphatase activity of human Eya2. O00167. recombinant Eya2, OMFP fluorescence dephosphorylation (OMFP is methylfluorescein phosphate). Potency, µM (titrated, usually from 76.9 µM), for inactives: top-dose activity, negative = inhibition, actives largely listed as inhibitors. 330,000 compounds, 0.006% hits. AID 488837; further: potency means the concentration at half of the fitted maximal effect; on the % scale 0 is the no-effect control and ±100 the full control effect
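Eya2 (0.2 uM) preincubated 10 min at ambient with compound, then OMFP substrate added at 50 uM; 10 min reaction in 50 mM HEPES pH 7.5, 50 mM NaCl, 5 uM MgCl2, 0.05% BSA, 1 mM DTT. Fluorescence read at Ex 485/Em 525 nm.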
TCR act = activators of T cell receptors; primary human leukocytes, anti-CD3, IL-2 HTRF, 48 h; Potency, µM (series often up to 9.22 µM), inactives show top-dose activation of IL-2 secretion, hits mostly activators; 330,000 tested, under 10 active; AID 504894; further: % of control where 0% means no effect
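Primary human leukocytes incubated 48 hr with anti-CD3 beads plus compound, without co-stimulation. Secreted IL-2 measured by HTRF (europium cryptate/d2 anti-IL-2 pair, 320 nm excitation, 665 nm emission).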
TSHR antagonist = antagonists of human thyroid stimulating hormone receptor. activity change, negative = inhibition, % at 11.5 µM. 330,000 compounds, 0.2% hits. TSHR-expressing cells, TSH-stimulated cAMP HTRF, 2 h; active compounds read low. P16473;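 active means activity change below a set negative limit, meaning inhibition stronger than a set level, cut at about -70% in these data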; further: on the % scale 0 is the no-effect control and ±100 the full control effect
Target sequence (P16473 whole entry, looked up): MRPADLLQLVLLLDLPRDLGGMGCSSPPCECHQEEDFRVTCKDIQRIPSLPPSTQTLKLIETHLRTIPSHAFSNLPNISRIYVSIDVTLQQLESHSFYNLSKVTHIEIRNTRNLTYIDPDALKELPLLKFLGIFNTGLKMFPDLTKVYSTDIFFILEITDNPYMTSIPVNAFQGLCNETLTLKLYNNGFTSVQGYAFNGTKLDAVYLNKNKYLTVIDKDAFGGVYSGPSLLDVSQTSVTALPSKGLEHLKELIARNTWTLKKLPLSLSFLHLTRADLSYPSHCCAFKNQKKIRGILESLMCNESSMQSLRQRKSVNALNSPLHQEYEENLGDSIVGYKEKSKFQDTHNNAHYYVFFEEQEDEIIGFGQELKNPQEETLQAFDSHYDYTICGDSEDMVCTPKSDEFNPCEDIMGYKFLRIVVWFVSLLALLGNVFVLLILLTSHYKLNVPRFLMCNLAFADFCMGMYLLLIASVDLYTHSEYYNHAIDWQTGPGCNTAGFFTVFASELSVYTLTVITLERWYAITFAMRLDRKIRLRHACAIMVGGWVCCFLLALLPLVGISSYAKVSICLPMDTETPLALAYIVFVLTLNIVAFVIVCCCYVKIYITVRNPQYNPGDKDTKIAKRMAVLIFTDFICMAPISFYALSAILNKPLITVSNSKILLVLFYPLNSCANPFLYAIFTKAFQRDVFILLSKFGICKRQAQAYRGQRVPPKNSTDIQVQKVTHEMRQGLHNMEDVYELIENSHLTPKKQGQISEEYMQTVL
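Read-out is FRET at 665 nm (cryptate excitation 337 nm) from a cryptate-tagged anti-cAMP antibody, competed by cell cAMP against cAMP-d2. Compounds are tested on freshly harvested TSHR cells challenged with 4nM TSH (EC80) for 2 hours at 37 deg C.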
Integrin act MD = integrin-mediated muscular dystrophy alleviation activation. alpha7betagal myoblasts, beta-gal FDG fluorescence, 48 h. Potency, µM (top dose mostly 38.3 µM), for the others: top-dose activation, most hits filed as activators. 350,000 compounds, 0.064% hits;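 further: potency means the concentration at half of the fitted maximal effect; 100% = response of the positive control SU9516; nearly all actives have a fitted effect of over 60% in size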
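alpha7betagal+/- myoblasts (passage 13, 250/well) treated 48 h at 37C with compounds at 1:260 dilution of DMSO stock. Lysed, then beta-galactosidase activity read as FDG fluorescence (ex 480/em 540) after 30 min, with pre-read for autofluorescence.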
The depositor's hits bear a star; u = inconclusive; x = no result given; [ ] = another dose, or the depositor's remark. A selection: hits, their analogues and other compounds. The true share with any hit is near 0.24%. Unless noted, the call rests on the fitted dose curve; in most records, active means well fitted curve in the direction sought with a large enough effect; inconclusive means small, poorly fitted or top-dose-only effect, or another doubt; inactive means no such curve, though single readings can be large; an effect the other way counts as inactive or inconclusive.

SMILES	Eya2 inh	TCR act	TSHR antagonist	Integrin act MD
O=C(Nc1ccc([N+](=O)[O-])cc1Cl)c1cccc([N+](=O)[O-])c1	x	x	x	12.8%
Cc1nc(SCC(=O)N2CCN(c3ccccc3)CC2)n[nH]1	11.8%	-4.8%	-89.5*	8.9%
O=C(O)CCC(=O)N1CCN(S(=O)(=O)c2ccc3ccccc3c2)CC1	1.5%	-1.0%	0.4	-50.5%
CCNC(=S)N/N=C(\C)c1cccc([N+](=O)[O-])c1	2.1%	10.1%[46.1 µM]	-5.1	29.2%
O=C(Nc1sc2c(c1C(=O)NCC(O)CO)CCCC2)c1ccccc1 (stereo not drawn)	x	-0.7%	x	15.5%
CC(C)C1Nc2ccc(C(=O)N3CCN(c4ccccn4)CC3)cc2NC1=O (stereo not drawn)	4.9%	-0.1%	-113.3*	0.0%
O=C(Nc1nc2ccc(F)cc2s1)C1CCN(S(=O)(=O)c2cc([N+](=O)[O-])ccc2Cl)CC1	0.1%	2.7%	-92.4*	-34.4%
COc1ccc(C(C(=O)NC(C)(C)C)N(CCO)C(=O)CCC(=O)Nc2cc(C)on2)cc1 (stereo not drawn)	12.3%	3.8%	6.3	u
N#Cc1c(Cl)nsc1NN	11.7%	7.6%	-7.7	u
Cc1ccc2nc3sc(C(=O)Nc4ccc(F)cc4)cc3cc2c1	0.6%	x	0.4	x
O=C(NC(Nc1nc2ccc([N+](=O)[O-])cc2s1)(C(F)(F)F)C(F)(F)F)c1cccnc1	-2.3%	-4.5%[46.1 µM]	u	-60.1%
CC(C)Oc1ccc(C(=O)NCCNC(=O)c2ccco2)cc1	9.4%	-2.0%	-94.4*	9.6%
O=C(Nc1ccc(F)cc1)c1nc(S(=O)(=O)Cc2ccccc2)ncc1Cl	-9.6%	-1.8%	u	-62.9%
O=C(c1cccc(Cl)c1)N1CCN(Cc2ccc3c(c2)OCO3)CC1	6.9%	3.9%	-120.1*	1.0%
Cn1c(CNC(=O)C(Cc2ccccc2)NC(=O)c2ccccc2)cc(=O)n(C)c1=O (stereo not drawn)	-2.9%	6.3%	-144.3*	0.0%
COc1cc(NC(=O)C2C3C=CC(C3)C2C(=O)O)ccc1NC(=O)c1ccccc1 (stereo not drawn)	7.4%	2.4%	-3.8	8.91µM*
COc1ccc(OC)c(NC(=O)CSc2nnc(C3CCCCC3)n2-c2ccccc2)c1	-10.7%	-6.0%[46.1 µM]	-5.6	11.6%
Cc1cccc(C)c1NC(=O)N1CCC(C(=O)c2ccc(F)cc2)CC1	1.0%	2.2%	-78.6*	-13.9%
COc1cccc(-c2nc(CS(=O)(=O)CC(=O)NC3CC3)c(C)o2)c1	2.2%	1.7%	1.0	-11.6%
O=C1c2nc3cc(-c4ccccc4)[nH]n3c(=O)c2CN1Cc1ccccc1	-12.4%	9.4%	-0.5	-13.0%
CC(=O)Nc1ccc(N(C(=O)c2cnccn2)C(C(=O)NC2CCCCC2)c2ccc(F)cc2)cc1 (stereo not drawn)	1.4%	2.7%	14.3	11.2µM*
CC(C)C1C(=O)N(Cc2cn(CC3CCCCC3)nn2)CCS(=O)(=O)N1Cc1ccc(-c2cccc(CO)c2)cc1 (stereo not drawn)	x	x	x	-55.2%
Fc1cccc(CNc2ncnc3ccc(-c4ccccc4Cl)cc23)c1	-25.2%	x	-20.2	x
COc1ccc(CC2=CC(=O)c3ccccc3C2=O)cc1	3.9%	1.5%	-83.2*	-60.9%
CCC1CCCCN1C(=O)CSc1nc2ncccc2[nH]1 (stereo not drawn)	9.5%	-7.8%	7.3	-9.3%
SMILES	Eya2 inh	TCR act	TSHR antagonist	Integrin act MD
Cc1cc(S(=O)(=O)c2ccc(Cl)cc2)nc(S(=O)(=O)c2ccc(Cl)cc2)c1C#N	x	x	x	-62.1%
CCN1CCN(C(=O)c2cc(COc3ccc(F)c(F)c3)on2)[C@@H](C)C1=O	x	x	x	-8.9%
Cc1c(NC(=O)Nc2c(Cl)cccc2Cl)c(=O)n(-c2ccccc2)n1C	-6.0%	7.3%	19.0	-2.0%
O=C(c1cccc(F)c1)N1CCN(Cc2ccc3c(c2)OCO3)CC1	-1.3%	x	-41.6	-3.8%
CC(C)(C)NC(=O)C(c1ccc(O)cc1)N(Cc1ccccc1)C(=O)CCC(=O)Nc1nccs1 (stereo not drawn)	-17.6%	-6.0%	-98.0*	17.7%
NS(=O)(=O)c1ccc(NC(=O)c2ccc(CNS(=O)(=O)c3cc(C(F)(F)F)ccc3Cl)cc2)cc1	3.3%	0.7%	5.2	10µM*
CC(=O)N(CCc1ccccc1)c1ccc2c(c1)C1CC2CCN1C(=O)OCc1ccccc1 (stereo not drawn)	x	x	x	-28.4%
Cn1c(O)c(N=NC(=O)c2ccccc2O)c2ccccc21	2.3%	0.3%	-0.9	0.4%
COc1ccccc1N1CCN(CCN(C(=O)c2ccc(I)cc2)c2ccccn2)CC1	-8.0%	x	-16.5	x
O=c1[nH]c(=S)[nH]c2c1CN(Cc1ccc(F)cc1)CC2	6.2%	-1.0%	-138.7*	-20.9%
CC(C)(C)c1cc2nc3c(c(=O)n2[nH]1)CN(Cc1ccccc1)C3=O	0.4%	-0.1%	-79.3*	u
O=C(O)c1ccc(S(=O)(=O)N[C@H](Cc2ccc(O)cc2)C(=O)O)cc1	-2.8%	x	-4.2	x
CS(=O)(=O)c1ncc(Cl)c(C(=O)Nc2ccc(N3CCOCC3)cc2)n1	-15.0%	11.3%	-7.9	-53.3%
COC(=O)C(=O)C/C(=N/Nc1ncnc2ccccc12)c1ccc(Cl)cc1	18.1%	-100.3%	-16.9	10µM*
Cc1ccc(S(=O)(=O)NC(=O)Nc2ccc(N(C)C)cc2)cc1	10.3%	66.7%	-75.4*	-55.3%
Cc1onc(-c2ccccc2)c1NC(=O)N(CCC(=O)O)Cc1ccccc1	9.6%	-2.2%	1.4	5.6%
COC(=O)C1SCC2C(=O)N(Cc3cccc(C)c3)CC(=O)N21 (stereo not drawn)	8.6%	-0.3%	-1.6	16.7%
CC1(O)C(c2ccccc2)=Nc2ccccc21 (stereo not drawn)	x	x	x	10.8%
Cc1ccc(CNS(=O)(=O)c2ccc(CN3C(=O)c4cccnc4C3=O)s2)o1	14.3%	-1.5%	-88.7*	-9.4%
Cc1nn(-c2ccc(N3CCOCC3)nn2)c(C)c1CCC(=O)NCc1ccccc1F	-9.0%	-3.8%	-105.0*	7.6%
CN(C)c1ccc(NC(=O)C2C3C=CC(C3)C2C(=O)O)cc1 (stereo not drawn)	-12.6%	12.9%	-89.3*	-34.2%
O=C(CCCN1C(=O)/C(=C/c2ccccc2Cl)SC1=S)Nc1cccnc1	5.4%	-0.7%	-71.7*	-54.6%
CN(Cc1ccccc1)S(=O)(=O)c1ccc(OCC(=O)NCc2ccccn2)cc1	-8.6%	-0.1%	-103.8*	-10.1%
Cc1ccc(C(=O)Nc2nc(-c3ccc(F)cc3)cs2)o1	10.8%	-4.0%	-120.8*	-6.1%
O=C(O)C1C2C=CC(C2)C1C(=O)Nc1ccc2c(c1)OCCO2 (stereo not drawn)	2.0%	x	-12.2	12.6%
SMILES	Eya2 inh	TCR act	TSHR antagonist	Integrin act MD
Nc1nc(SCC(=O)Nc2cc(Cl)c(Cl)cc2Cl)n[nH]1	-20.2%	0.6%[46.1 µM]	-74.0*	-9.0%
O=C(NC1C2CC3CC(C2)CC1C3)c1ccc2c(c1)OCO2 (stereo not drawn)	2.2%	-8.6%	-126.1*	-36.9%
O=C1c2cccnc2C(=O)N1Cc1ccc(S(=O)(=O)NCc2ccco2)cc1	12.6%	-4.8%	-5.5	12.1%
Cc1cccc(-c2noc(CN(C)C(=O)c3ccoc3C)n2)c1	-14.2%	0.5%	-11.5	-1.7%
N/C(Cc1ccc([N+](=O)[O-])cc1)=N\OC(=O)Cc1ccc(Cl)cc1	-9.3%	1.3%[46.1 µM]	-77.3*	-12.9%
NC(=O)c1ccc(NC(=O)CNC(c2ccccc2)c2ccccc2)cc1	7.6%	-1.9%	-9.6	-17.8%
CC1=CCC2C(=O)N(c3ccc(C(=O)Nc4ccccc4Cl)cc3)C(=O)C2C1 (stereo not drawn)	-11.9%	-4.7%	-81.9*	u
